# Test results published in the supplement of paper PMC10037445.
# The full ranking holds about 2,900 compounds; the median of “NF-kB SEAP reporter activity, fold change vs agonist alone” is about 0.99, and the highest 2% start at about 2.6. Many of the other results were omitted from the sample, so the highest values are more common in it than they were.
# Assays:
# RAW-Dual [1] = experiment: NF-kB SEAP reporter activity, fold change vs agonist alone; higher = enhanced NF-kB activity
# Outline: (§1)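 Reporter activity is given as fold change relative to agonist-alone wells. To measure it, 50 nL of library stock was pin-tooled onto RAW-Dual macrophages (50,000 cells/well, DMEM, 384-well plates), a PRR agonist followed 1 h later, and cells stayed at 37 °C, 5% CO2. Twenty hours on, supernatant was assayed for IRF (QuantiLuc luminescence) and NF-κB (QuantiBlue, 620 nm absorbance), and wells under 70% of agonist-control IncuCyte confluency in both mask sets were marked cytotoxic.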
# RAW-Dual [2] = experiment: NF-kB SEAP reporter activity, fold change vs agonist alone; cytotoxicity flag (confluency mask): cytotoxic (confluency <70% of control); library stock concentration (final ~1000-fold dilution): 10 mM; higher = enhanced NF-kB activity
# Outline: as §1
# RAW-Dual [3] = experiment: NF-kB SEAP reporter activity, fold change vs agonist alone; cytotoxicity flag (confluency mask): not cytotoxic; library stock concentration (final ~1000-fold dilution): 10 mM; higher = enhanced NF-kB activity
# Outline: as §1
# RAW-Dual [4] = experiment: NF-kB SEAP reporter activity, fold change vs agonist alone; cytotoxicity flag (confluency mask): not cytotoxic; library stock concentration (final ~1000-fold dilution): 2 mM; higher = enhanced NF-kB activity
# Outline: as §1
# [5] = library stock concentration (final ~1000-fold dilution): 10 mM, cytotoxicity flag (confluency mask): cytotoxic (confluency <70% of control), agonist: Imiquimod (TLR7) […]
# [6] = library stock concentration (final ~1000-fold dilution): 10 mM, cytotoxicity flag (confluency mask): cytotoxic (confluency <70% of control), agonist: MPLA (TLR4) […]
# [7] = agonist: ODN 1826 (TLR9) 0.5 ug/mL
# [8] = agonist: Pam2CSK4 (TLR2/6) 0.1 ug/mL
# [9] = agonist: Pam3CSK4 (TLR2/1) 0.1 ug/mL
# [10] = library stock concentration (final ~1000-fold dilution): 10 mM, cytotoxicity flag (confluency mask): not cytotoxic, agonist: Imiquimod (TLR7) […]
# [11] = library stock concentration (final ~1000-fold dilution): 10 mM, cytotoxicity flag (confluency mask): not cytotoxic, agonist: MPLA (TLR4) […]
compound,measurement,setting,value
CC(C)(C)c1cc(C=C(C#N)C#N)cc(C(C)(C)C)c1O,NF-kB SEAP reporter activity,RAW-Dual [1]; [5],1.7
same,NF-kB SEAP reporter activity,RAW-Dual [1]; [6],2.56
same,NF-kB SEAP reporter activity,RAW-Dual [2]; agonist: LPS (TLR4) 0.1 ug/mL,5.32
same,NF-kB SEAP reporter activity,RAW-Dual [2]; [7],1.32
same,NF-kB SEAP reporter activity,RAW-Dual [2]; [8],0.729
same,NF-kB SEAP reporter activity,RAW-Dual [2]; [9],1.48
N#CC(C#N)=Cc1ccc(O)c(O)c1,NF-kB SEAP reporter activity,RAW-Dual [1]; [10],0.89
same,NF-kB SEAP reporter activity,RAW-Dual [1]; [11],1.33
same,NF-kB SEAP reporter activity,RAW-Dual [3]; agonist: LPS (TLR4) 0.1 ug/mL,1.19
same,NF-kB SEAP reporter activity,RAW-Dual [3]; [7],0.619
same,NF-kB SEAP reporter activity,RAW-Dual [3]; [8],0.821
same,NF-kB SEAP reporter activity,RAW-Dual [3]; [9],0.937
CC(C)(C)c1cc(C=C(C#N)C#N)cc(Br)c1O,NF-kB SEAP reporter activity,RAW-Dual [1]; [5],2.04
same,NF-kB SEAP reporter activity,RAW-Dual [1]; [6],2.25
same,NF-kB SEAP reporter activity,RAW-Dual [2]; agonist: LPS (TLR4) 0.1 ug/mL,2.48
same,NF-kB SEAP reporter activity,RAW-Dual [2]; [7],1.29
same,NF-kB SEAP reporter activity,RAW-Dual [2]; [8],0.571
same,NF-kB SEAP reporter activity,RAW-Dual [2]; [9],0.667
CN1C(=O)C23CC4(C56CC78SSC(CO)(C(=O)N7C5Nc5ccccc56)N(C)C8=O)c5ccccc5NC4N2C(=O)C1(CO)SS3 (stereo not drawn),NF-kB SEAP reporter activity,RAW-Dual [1]; [5],0.117
same,NF-kB SEAP reporter activity,RAW-Dual [1]; [6],0.183
same,NF-kB SEAP reporter activity,RAW-Dual [2]; agonist: LPS (TLR4) 0.1 ug/mL,0.372
same,NF-kB SEAP reporter activity,RAW-Dual [2]; [7],0.141
same,NF-kB SEAP reporter activity,RAW-Dual [2]; [8],0.0829
same,NF-kB SEAP reporter activity,RAW-Dual [2]; [9],0.196
CCC1(O)C(=O)OCc2c1cc1n(c2=O)Cc2cc3ccccc3nc2-1 (stereo not drawn),NF-kB SEAP reporter activity,"RAW-Dual [1]; library stock concentration (final ~1000-fold dilution): 2 mM, cytotoxicity flag (confluency mask): not cytotoxic, agonist: Imiquimod (TLR7) […]",1.45
same,NF-kB SEAP reporter activity,"RAW-Dual [1]; library stock concentration (final ~1000-fold dilution): 2 mM, cytotoxicity flag (confluency mask): not cytotoxic, agonist: MPLA (TLR4) […]",1.83
same,NF-kB SEAP reporter activity,RAW-Dual [4]; agonist: LPS (TLR4) 0.1 ug/mL,4.12
same,NF-kB SEAP reporter activity,RAW-Dual [4]; [7],1.47
same,NF-kB SEAP reporter activity,RAW-Dual [4]; [8],1.05
same,NF-kB SEAP reporter activity,RAW-Dual [4]; [9],1.74
CCc1c2c(nc3ccccc13)-c1cc3c(c(=O)n1C2)COC(=O)C3(O)CC (stereo not drawn),NF-kB SEAP reporter activity,RAW-Dual [1]; [6],1.62
same,NF-kB SEAP reporter activity,RAW-Dual [2]; agonist: LPS (TLR4) 0.1 ug/mL,0.384
same,NF-kB SEAP reporter activity,RAW-Dual [2]; [7],2.29
same,NF-kB SEAP reporter activity,RAW-Dual [2]; [8],0.788
same,NF-kB SEAP reporter activity,RAW-Dual [2]; [9],0.641
C=CC1CN2CCC3(C(=O)Nc4ccccc43)C2CC1/C(=C\OC)C(=O)OC (stereo not drawn),NF-kB SEAP reporter activity,RAW-Dual [1]; [10],0.91
same,NF-kB SEAP reporter activity,RAW-Dual [1]; [11],1.1
same,NF-kB SEAP reporter activity,RAW-Dual [3]; agonist: LPS (TLR4) 0.1 ug/mL,0.951
same,NF-kB SEAP reporter activity,RAW-Dual [3]; [7],0.904
same,NF-kB SEAP reporter activity,RAW-Dual [3]; [8],0.882
same,NF-kB SEAP reporter activity,RAW-Dual [3]; [9],0.928
CC(=O)O.Cc1cc2c(C(C)C)c(O)c(O)c(C=O)c2c(O)c1-c1c(C)cc2c(C(C)C)c(O)c(O)c(C=O)c2c1O,NF-kB SEAP reporter activity,RAW-Dual [1]; [10],0.906
same,NF-kB SEAP reporter activity,RAW-Dual [1]; [11],0.963
same,NF-kB SEAP reporter activity,RAW-Dual [3]; agonist: LPS (TLR4) 0.1 ug/mL,3.69
same,NF-kB SEAP reporter activity,RAW-Dual [3]; [7],0.908
same,NF-kB SEAP reporter activity,RAW-Dual [3]; [8],1.15
same,NF-kB SEAP reporter activity,RAW-Dual [3]; [9],1.2
CC[C@H]1CN2CC[C@]3(C(=O)Nc4ccccc43)[C@@H]2C[C@@H]1/C(=C\OC)C(=O)OC,NF-kB SEAP reporter activity,RAW-Dual [1]; [10],0.86
same,NF-kB SEAP reporter activity,RAW-Dual [1]; [11],1.04
same,NF-kB SEAP reporter activity,RAW-Dual [3]; agonist: LPS (TLR4) 0.1 ug/mL,1.21
same,NF-kB SEAP reporter activity,RAW-Dual [3]; [7],1.05
same,NF-kB SEAP reporter activity,RAW-Dual [3]; [8],0.949
same,NF-kB SEAP reporter activity,RAW-Dual [3]; [9],1.03
COc1cc2c(c(OC)c1OC)-c1ccc(OC)c(=O)cc1C(NC(C)=O)CC2 (stereo not drawn),NF-kB SEAP reporter activity,RAW-Dual [1]; [10],2.62
same,NF-kB SEAP reporter activity,RAW-Dual [1]; [11],1.98
same,NF-kB SEAP reporter activity,RAW-Dual [3]; agonist: LPS (TLR4) 0.1 ug/mL,4.93
same,NF-kB SEAP reporter activity,RAW-Dual [3]; [7],3.47
same,NF-kB SEAP reporter activity,RAW-Dual [3]; [8],2.44
same,NF-kB SEAP reporter activity,RAW-Dual [3]; [9],2.52
CN1C2CCC1CC(OC(=O)C(CO)c1ccccc1)C2.CN1C2CCC1CC(OC(=O)C(CO)c1ccccc1)C2.O.O=S(=O)(O)O (stereo not drawn),NF-kB SEAP reporter activity,RAW-Dual [1]; [10],0.838
same,NF-kB SEAP reporter activity,RAW-Dual [1]; [11],0.986
same,NF-kB SEAP reporter activity,RAW-Dual [3]; agonist: LPS (TLR4) 0.1 ug/mL,0.923
same,NF-kB SEAP reporter activity,RAW-Dual [3]; [7],0.83
same,NF-kB SEAP reporter activity,RAW-Dual [3]; [8],0.79
same,NF-kB SEAP reporter activity,RAW-Dual [3]; [9],1.05
CC12CCC3C(CCC4=C(O)C(=O)CCC43C)C1CCC2=O (stereo not drawn),NF-kB SEAP reporter activity,RAW-Dual [1]; [10],0.986
same,NF-kB SEAP reporter activity,RAW-Dual [1]; [11],1.01
same,NF-kB SEAP reporter activity,RAW-Dual [3]; agonist: LPS (TLR4) 0.1 ug/mL,1.17
same,NF-kB SEAP reporter activity,RAW-Dual [3]; [7],1.21
same,NF-kB SEAP reporter activity,RAW-Dual [3]; [8],1.07
same,NF-kB SEAP reporter activity,RAW-Dual [3]; [9],1.23
Nc1ncnc2c1ccn2C1OC(CO)C(O)C1O (stereo not drawn),NF-kB SEAP reporter activity,RAW-Dual [1]; [5],0.147
same,NF-kB SEAP reporter activity,RAW-Dual [1]; [6],0.247
same,NF-kB SEAP reporter activity,RAW-Dual [2]; agonist: LPS (TLR4) 0.1 ug/mL,0.531
same,NF-kB SEAP reporter activity,RAW-Dual [2]; [7],0.19
same,NF-kB SEAP reporter activity,RAW-Dual [2]; [8],0.0753
same,NF-kB SEAP reporter activity,RAW-Dual [2]; [9],0.156
Cl.NCCc1ccc(S(=O)(=O)F)cc1,NF-kB SEAP reporter activity,RAW-Dual [1]; [10],1.07
same,NF-kB SEAP reporter activity,RAW-Dual [1]; [11],1.23
same,NF-kB SEAP reporter activity,RAW-Dual [3]; agonist: LPS (TLR4) 0.1 ug/mL,1.6
same,NF-kB SEAP reporter activity,RAW-Dual [3]; [7],1.01
same,NF-kB SEAP reporter activity,RAW-Dual [3]; [8],1.03
same,NF-kB SEAP reporter activity,RAW-Dual [3]; [9],1.9
